Source: article PMC10668032, “Altered binding affinity of SIX1-Q177R correlates with enhanced WNT5A and WNT pathway effector expression in Wilms tumor”
The full ranking holds about 33,000 sequences; the median of “e-score” is about -0.05, and the highest 2% start at about 0.38. Many of the other results were omitted from the sample, so the highest values are more common in it than they were.

Each sequence was assayed against T1, SIX1-Q177R homeodomain (human, UniProt Q15475 108-198, Q177R) (assay: universal protein binding microarray; Universal all-10-mer PBM (8x60K, AMADID 030236), 300 nM GST-tagged protein, Alexa Fluor 488 anti-GST; buffer, salt, pH and temperature not stated (as in Berger); high values mean tight binding). Conditions: protein: ivt; tags: N-terminal GST; dsDNA, one strand shown.
T1 sequence: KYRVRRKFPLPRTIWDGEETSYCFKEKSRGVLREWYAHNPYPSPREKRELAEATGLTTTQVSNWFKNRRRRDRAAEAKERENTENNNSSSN
Outline: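 After in vitro transcription/translation, GST-tagged homeodomains were quantified against a recombinant GST standard curve by anti-GST western blot. They were then placed in duplicate at 300 nM final concentration on universal 'all 10-mer' protein binding microarrays of 8×60K format.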
GTCCAACA was tested, and the binding signal was 0.216 ± 0.00357 E-score. For CACCTATA, the binding signal was 0.301 ± 0.00719 E-score. Work on CCGGGGTA yielded a binding signal of 0.284 ± 0.00939 E-score. For CACGGTCA, the binding signal was 0.2431 ± 0.00219 E-score. AGGGTGCG was tested, and the binding signal was 0.226 ± 0.0208 E-score. ACAGTGTC showed a binding signal of 0.387 ± 0.00426 E-score. With ATCAGGTG the binding signal was 0.224 ± 0.00902 E-score. In the case of ACACTCGC, the binding signal is reported as 0.385 ± 0.0258 E-score. GTCGGATA was tested, and the binding signal was 0.292 ± 0.00296 E-score. Work on ACTTACTC yielded a binding signal of 0.179 ± 0.00345 E-score. For GAACGACA, the binding signal was 0.238 ± 0.0152 E-score. In the case of CGCCCGAC, the binding signal is reported as 0.184 ± 0.0127 E-score. TAGCACCA showed a binding signal of 0.2242 ± 0.00214 E-score. In the case of CATCACAC, the binding signal is reported as 0.317 ± 0.0183 E-score. Work on CTCGCCCC yielded a binding signal of 0.173 ± 0.0101 E-score. With AGCACCAA the binding signal was 0.196 ± 0.00899 E-score. GGGATGTA was tested, and the binding signal was 0.159 ± 0.0364 E-score. For CGAACACC, the binding signal was 0.4736 ± 0.00203 E-score. Work on GACACTCC yielded a binding signal of 0.43377 ± 0.000417 E-score. Work on CACGTTCA yielded a binding signal of 0.158 ± 0.0324 E-score. CACCAGCC was tested, and the binding signal was 0.239 ± 0.0131 E-score. CACACGGG showed a binding signal of 0.332 ± 0.0383 E-score. With AACCTACA the binding signal was 0.192 ± 0.0148 E-score. GTGTCGAA gave a binding signal of 0.448 ± 0.00926 E-score. ATGACACC was tested, and the binding signal was 0.4917 ± 0.00156 E-score. CAACACCC was tested, and the binding signal was 0.456 ± 0.00535 E-score. CGGAACAC was tested, and the binding signal was 0.411 ± 0.0112 E-score. In the case of AGTGTTAG, the binding signal is reported as 0.394 ± 0.00412 E-score. CCCCCCTA gave a binding signal of 0.232 ± 0.01 E-score. Work on GGGTAATA yielded a binding signal of 0.264 ± 0.00387 E-score. With ACGCCGGG the binding signal was 0.16 ± 0.00711 E-score. In the case of CTTGTACA, the binding signal is reported as 0.154 ± 0.0493 E-score. For ACTTTACA, the binding signal was 0.228 ± 0.0604 E-score. Sequence ACATGACA has a binding signal of 0.179 ± 0.0207 E-score. GATCCCCC was tested, and the binding signal was 0.368 ± 0.0192 E-score. ATTGACAC gave a binding signal of 0.438 ± 0.0129 E-score. With AGTATCAT the binding signal was 0.259 ± 0.0404 E-score. CGCGTCAG was tested, and the binding signal was 0.154 ± 0.00463 E-score. In the case of CCGCAACA, the binding signal is reported as 0.17 ± 0.0293 E-score. In the case of AATTGGGG, the binding signal is reported as 0.17 ± 0.027 E-score. For CGCCGTGC, the binding signal was 0.188 ± 0.0146 E-score. CACGCGTG gave a binding signal of 0.317 ± 0.0193 E-score. CACAGTGG gave a binding signal of 0.16 ± 0.0343 E-score. For ACACGCAC, the binding signal was 0.4052 ± 0.00394 E-score. With TACACCAA the binding signal was 0.4751 ± 0.00401 E-score. CCACCCCA gave a binding signal of 0.267 ± 0.0424 E-score. With CACTTGCC the binding signal was 0.227 ± 0.036 E-score. Sequence CGACACCA has a binding signal of 0.488 ± 0.00517 E-score. For AGTGTAAA, the binding signal was 0.402 ± 0.0464 E-score. Work on ACACCGCT yielded a binding signal of 0.4659 ± 0.00251 E-score. GAACACTC was tested, and the binding signal was 0.374 ± 0.0139 E-score. With CGCCGCAC the binding signal was 0.151 ± 0.00857 E-score. For AATGATAC, the binding signal was 0.212 ± 0.0688 E-score. ACCTCGGA was tested, and the binding signal was 0.175 ± 0.0387 E-score. Work on CACCTGGG yielded a binding signal of 0.2794 ± 0.00115 E-score. Sequence ATAACCCC has a binding signal of 0.266 ± 0.0237 E-score. For ATGGGATC, the binding signal was 0.185 ± 0.00496 E-score. For GGATCCGA, the binding signal was 0.217 ± 0.0131 E-score. AGACTCGG gave a binding signal of 0.16 ± 0.0294 E-score. For GTGTAAGA, the binding signal was 0.411 ± 0.0296 E-score. With GCTGATAC the binding signal was 0.243 ± 0.0143 E-score. Work on ACCCGCTC yielded a binding signal of 0.227 ± 0.00437 E-score. For GGGTCCCA, the binding signal was 0.1517 ± 0.0014 E-score. AAGTGTTG was tested, and the binding signal was 0.289 ± 0.02 E-score. Sequence CGCCGGCG has a binding signal of 0.192 ± 0.0602 E-score. Sequence CGATCCAC has a binding signal of 0.2384 ± 0.00175 E-score. Sequence GTGCGTGA has a binding signal of 0.163 ± 0.0169 E-score. Work on ACTCCACC yielded a binding signal of 0.275 ± 0.00877 E-score. For TGTAAACA, the binding signal was 0.262 ± 0.00791 E-score. With GCACCGCA the binding signal was 0.169 ± 0.0396 E-score. For ACCCTGAA, the binding signal was 0.21 ± 0.0501 E-score. Work on ACACAAAG yielded a binding signal of 0.236 ± 0.0826 E-score. ACCTAGGT was tested, and the binding signal was 0.157 ± 0.0301 E-score. Sequence CAGCGGGG has a binding signal of 0.194 ± 0.00852 E-score. Sequence CTAGGACA has a binding signal of 0.162 ± 0.0316 E-score. In the case of CACTCAAG, the binding signal is reported as 0.264 ± 0.00106 E-score. CTCCACAC showed a binding signal of 0.251 ± 0.0305 E-score. Sequence ACGACACA has a binding signal of 0.273 ± 0.0776 E-score. In the case of ACGGATAC, the binding signal is reported as 0.28 ± 0.00317 E-score. CACTCTGA gave a binding signal of 0.239 ± 0.0406 E-score. ACCCTACC gave a binding signal of 0.193 ± 0.0205 E-score. CTATAACA gave a binding signal of 0.228 ± 0.0138 E-score. ACTCCCCT was tested, and the binding signal was 0.249 ± 0.0205 E-score. Work on CGGTGTGA yielded a binding signal of 0.434 ± 0.0168 E-score. ACCTATAA gave a binding signal of 0.177 ± 0.008 E-score. ACAGAGTG showed a binding signal of 0.184 ± 0.0479 E-score. CTACACTC was tested, and the binding signal was 0.412 ± 0.0145 E-score. ACACGCGG gave a binding signal of 0.402 ± 0.00628 E-score. ACCCCCAT was tested, and the binding signal was 0.272 ± 0.0289 E-score. In the case of ATACCGCG, the binding signal is reported as 0.238 ± 0.0151 E-score. Sequence AGATGGAG has a binding signal of 0.181 ± 0.00463 E-score. Sequence CACCGCTC has a binding signal of 0.27 ± 0.013 E-score. CACGCGAC gave a binding signal of 0.26 ± 0.00798 E-score. GTATGACA gave a binding signal of 0.257 ± 0.00319 E-score. CCCGTGAC was tested, and the binding signal was 0.155 ± 0.00256 E-score. Work on ACGTGCTC yielded a binding signal of 0.215 ± 0.0224 E-score. Sequence CAGCGTTA has a binding signal of 0.187 ± 0.0162 E-score. For AGATACCA, the binding signal was 0.192 ± 0.0243 E-score. For AGTACCCC, the binding signal was 0.2867 ± 0.00256 E-score. In the case of ACTTAATG, the binding signal is reported as 0.219 ± 0.0268 E-score. With ACCCCTAA the binding signal was 0.183 ± 0.0117 E-score. For CTAGTGTC, the binding signal was 0.4067 ± 0.00058 E-score. In the case of CCCCCATA, the binding signal is reported as 0.192 ± 0.0334 E-score. With CCCCGACG the binding signal was 0.162 ± 0.0371 E-score. Work on ACCCGATC yielded a binding signal of 0.253 ± 0.057 E-score. In the case of AACCACAC, the binding signal is reported as 0.281 ± 0.0163 E-score. ACACGACC was tested, and the binding signal was 0.4169 ± 0.00152 E-score. TACACATA was tested, and the binding signal was 0.209 ± 0.0376 E-score. AGATACCC showed a binding signal of 0.278 ± 0.0188 E-score. In the case of GGGTCAAA, the binding signal is reported as 0.171 ± 0.0267 E-score. Work on GACACCAC yielded a binding signal of 0.489 ± 0.00507 E-score. For CATCTGAC, the binding signal was 0.236 ± 0.0527 E-score. Work on CACGCACA yielded a binding signal of 0.262 ± 0.00327 E-score. Sequence CGGTGACA has a binding signal of 0.248 ± 0.0377 E-score. CAAGACAC gave a binding signal of 0.4021 ± 0.00161 E-score. CCCGATGA showed a binding signal of 0.16 ± 0.00231 E-score. GGGGGTAA was tested, and the binding signal was 0.354 ± 0.0195 E-score. ACCACTGG showed a binding signal of 0.153 ± 0.00392 E-score. With CGACACAC the binding signal was 0.345 ± 0.0318 E-score. With GCACGACA the binding signal was 0.2099 ± 0.000516 E-score. CACGAAAG gave a binding signal of 0.16 ± 0.0281 E-score. ACACGGCC showed a binding signal of 0.3824 ± 0.0024 E-score. CGTGTGCC was tested, and the binding signal was 0.168 ± 0.0218 E-score. CCCCGTCG gave a binding signal of 0.161 ± 0.0244 E-score.
